In PubChem BioAssay (NCATS) one finds Potency and activity change, negative = inhibition data, which are given here for 14 compounds.

Results filed as inconclusive are left out. Activity calls are given as the source filed them. Calls come from the whole dose curve; as a rule, active = well fitted inhibition curve with a large enough effect; inconclusive = small, poorly fitted or top-dose-only effect; inactive = no such curve, though single readings can be large or run the other way.
% is set by controls: 0 for no effect and ±100 for the full control effect; potency is the fitted concentration of half-maximal effect.

The target of this assay is Rap guanine nucleotide exchange factor 4 (Homo sapiens) (UniProt Q8WZA2). Briefly: Confirmatory qHTS for antagonist of cAMP-regulated guanine nucleotide exchange factor 4 (EPAC2) (AID 1645885). Note: nearly all actives have a fitted effect of over 25% in size. As to conditions: EPAC2 Rap1B-BODIPY-GDP exchange fluorescence, biochemical; series mostly up to 114 µM. (In qHTS, concentration-response curves come from the screen itself.)
Rap guanine nucleotide exchange factor 4 (Homo sapiens), sequence (Q8WZA2 whole entry, looked up): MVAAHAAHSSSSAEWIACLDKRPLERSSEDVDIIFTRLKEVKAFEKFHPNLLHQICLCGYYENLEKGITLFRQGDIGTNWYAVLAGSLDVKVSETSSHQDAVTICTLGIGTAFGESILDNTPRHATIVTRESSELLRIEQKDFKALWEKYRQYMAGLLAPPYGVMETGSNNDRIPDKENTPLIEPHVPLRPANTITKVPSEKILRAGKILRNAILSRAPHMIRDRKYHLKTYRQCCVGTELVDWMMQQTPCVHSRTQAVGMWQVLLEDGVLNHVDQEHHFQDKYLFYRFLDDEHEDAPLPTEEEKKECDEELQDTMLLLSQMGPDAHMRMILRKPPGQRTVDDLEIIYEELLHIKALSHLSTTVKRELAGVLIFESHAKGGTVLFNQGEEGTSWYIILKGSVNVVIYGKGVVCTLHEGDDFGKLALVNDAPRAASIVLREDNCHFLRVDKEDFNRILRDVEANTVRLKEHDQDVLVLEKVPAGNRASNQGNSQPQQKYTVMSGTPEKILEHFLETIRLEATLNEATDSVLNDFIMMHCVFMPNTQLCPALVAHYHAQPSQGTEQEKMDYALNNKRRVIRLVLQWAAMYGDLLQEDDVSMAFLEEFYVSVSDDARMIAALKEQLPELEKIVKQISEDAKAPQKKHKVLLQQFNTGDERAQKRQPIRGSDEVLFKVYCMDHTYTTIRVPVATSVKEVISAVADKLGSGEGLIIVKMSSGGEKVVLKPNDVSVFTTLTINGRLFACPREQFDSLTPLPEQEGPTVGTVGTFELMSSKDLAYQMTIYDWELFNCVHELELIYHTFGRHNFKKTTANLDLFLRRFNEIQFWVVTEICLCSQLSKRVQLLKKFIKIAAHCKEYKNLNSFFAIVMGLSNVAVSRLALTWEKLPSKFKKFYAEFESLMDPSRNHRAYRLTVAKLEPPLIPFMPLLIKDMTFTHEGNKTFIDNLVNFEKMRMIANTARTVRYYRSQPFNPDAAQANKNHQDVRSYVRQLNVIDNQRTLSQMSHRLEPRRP
Consider `CCOC(=O)[C@]12Cc3ccccc3[C@H]1N(C1CCCCC1)C(=O)c1cc(OC)ccc12`, for which the Potency entry was “inactive”.
As to `Nc1c(C(=O)Nc2ccc(Br)cc2F)sc2nc3c(cc12)N1CCC3CC1`, the activity change, negative = inhibition is -17.9% [at 12.7 µM] (inactive).
As for `Cc1c2cnn(CC(=O)N3CCC4(CC3)OCCO4)c(=O)c2c(C)n1Cc1ccc(F)cc1`, the Potency entry was “inactive”.
In the case of `COc1cccc(-n2c(/C=C/c3ccc(O)c(O)c3)nc3ccccc3c2=O)c1`, the activity change, negative = inhibition is -22.6% [at 12.7 µM] (inactive).
On the same count and under the same terms, in the case of `O=C1NCN(c2ccccc2)C12CCN(C(c1cc3ccccc3o1)c1nnnn1C1CCCC1)CC2` (centres undefined) it was -12.5% [at 12.7 µM] (inactive).
As to `CN(C)CC(C(=O)Cc1ccccc1)c1ccccc1` (centres undefined), the Potency result was “inactive”.
The same measure, in the same setting: then `CCOC(=O)[C@]12Cc3cc(Cl)ccc3[C@H]1N(C1CCCCC1)C(=O)c1ccccc12`, with “inactive”.
Same read-out and setting: then `CCN1C(=O)C(=C/C=C/c2ccco2)C(=O)N(CC)C1=S`, with “inactive”; and `Cc1ccc(N2C(=O)NC(=O)/C(=C\C=C\c3ccco3)C2=O)cc1`, with “inactive”.
`CCCSc1nc2ccccc2c(=O)n1-c1ccccc1OC`: the activity change, negative = inhibition is 34.1% [at 12.7 µM] (inactive).
In the case of `CCCCn1c(NS(=O)(=O)c2ccc(C)cc2)c(C(=O)OCC)c2nc3ccccc3nc21`, the Potency was 23.9 µM (active).
Turning to `O=C1NC(=O)N(c2cccc(Cl)c2)C(=O)/C1=C\c1ccc(Sc2nc3ccccc3[nH]2)o1`, the activity change, negative = inhibition was 0.757% [at 12.7 µM] (inactive).
As to `O=C1NC(=O)N(Cc2ccccc2)C(=O)/C1=C/C=C/c1ccco1`, the activity change, negative = inhibition was -1.14% [at 12.7 µM] (inactive).
Still for that read-out and setting: then `N#CC(C#N)=NNc1ccc(S(N)(=O)=O)cc1`, with 1.67% [at 12.7 µM] (inactive).
